# Results as given in the supplement of paper PMC10849652.
# The full data set covers some 8,800 targets. This sample favours those with a hit. About 0.5% of all pairs of compound and target were hits. Values without a mark were called inactive.
# Compound: C1=CC2=C(C=CC(=C2)/C=C\3/C(=O)NC(=NCC4=CC=CS4)S3)N=C1
# Assay: log2 fold change, soluble protein after heating vs DMSO (PISA); higher = thermal stabilisation; K562 lysate, 10 uM; active = over 0.2 and 3.5 SD of the protein, either way, in both replicates (recomputed)
# Summary of the method: (§1)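 Dounce homogenisation of K562 pellets in PBS pH 7.4 with 1 mM MgCl2 produced a crude extract, used at 1 mg/mL protein. Exposure to 10 μM compound lasted 30 min, and aliquots were then heated for 3 min across 48°C-58°C, pooled and brought to 0.5% NP-40 at 4°C. The supernatant after 21,000xg for 90 min was quantified by TMTpro 16plex LC-MS/MS with channel sums equalised. Duplicate values are given as log-two fold change in thermal stability relative to solvent controls.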
# UniProt Q8IWF6, sequence (Q8IWF6 whole entry, looked up): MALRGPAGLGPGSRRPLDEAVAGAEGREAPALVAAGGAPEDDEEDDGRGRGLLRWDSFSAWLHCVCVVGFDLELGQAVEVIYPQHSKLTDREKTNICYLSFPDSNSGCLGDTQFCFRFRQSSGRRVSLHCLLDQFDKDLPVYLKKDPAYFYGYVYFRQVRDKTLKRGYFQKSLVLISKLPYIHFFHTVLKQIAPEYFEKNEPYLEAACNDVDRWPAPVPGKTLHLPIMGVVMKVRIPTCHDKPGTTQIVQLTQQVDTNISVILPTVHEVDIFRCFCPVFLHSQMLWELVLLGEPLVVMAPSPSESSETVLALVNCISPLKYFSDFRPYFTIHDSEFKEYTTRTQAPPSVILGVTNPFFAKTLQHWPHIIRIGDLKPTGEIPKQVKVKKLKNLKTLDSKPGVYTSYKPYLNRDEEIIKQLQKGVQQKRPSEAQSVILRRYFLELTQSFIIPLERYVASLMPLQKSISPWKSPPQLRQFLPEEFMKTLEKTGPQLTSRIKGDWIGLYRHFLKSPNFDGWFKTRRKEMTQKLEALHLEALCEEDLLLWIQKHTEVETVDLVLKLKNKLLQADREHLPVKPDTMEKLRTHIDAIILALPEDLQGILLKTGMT
# UniProt Q9H5X1, sequence (Q9H5X1 whole entry, looked up): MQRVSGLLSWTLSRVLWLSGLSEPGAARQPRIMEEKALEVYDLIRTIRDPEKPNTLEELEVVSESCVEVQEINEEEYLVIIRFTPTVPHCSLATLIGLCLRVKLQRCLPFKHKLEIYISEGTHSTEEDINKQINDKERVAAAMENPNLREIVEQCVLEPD
# UniProt Q9NSV4, sequence (Q9NSV4 whole entry, looked up): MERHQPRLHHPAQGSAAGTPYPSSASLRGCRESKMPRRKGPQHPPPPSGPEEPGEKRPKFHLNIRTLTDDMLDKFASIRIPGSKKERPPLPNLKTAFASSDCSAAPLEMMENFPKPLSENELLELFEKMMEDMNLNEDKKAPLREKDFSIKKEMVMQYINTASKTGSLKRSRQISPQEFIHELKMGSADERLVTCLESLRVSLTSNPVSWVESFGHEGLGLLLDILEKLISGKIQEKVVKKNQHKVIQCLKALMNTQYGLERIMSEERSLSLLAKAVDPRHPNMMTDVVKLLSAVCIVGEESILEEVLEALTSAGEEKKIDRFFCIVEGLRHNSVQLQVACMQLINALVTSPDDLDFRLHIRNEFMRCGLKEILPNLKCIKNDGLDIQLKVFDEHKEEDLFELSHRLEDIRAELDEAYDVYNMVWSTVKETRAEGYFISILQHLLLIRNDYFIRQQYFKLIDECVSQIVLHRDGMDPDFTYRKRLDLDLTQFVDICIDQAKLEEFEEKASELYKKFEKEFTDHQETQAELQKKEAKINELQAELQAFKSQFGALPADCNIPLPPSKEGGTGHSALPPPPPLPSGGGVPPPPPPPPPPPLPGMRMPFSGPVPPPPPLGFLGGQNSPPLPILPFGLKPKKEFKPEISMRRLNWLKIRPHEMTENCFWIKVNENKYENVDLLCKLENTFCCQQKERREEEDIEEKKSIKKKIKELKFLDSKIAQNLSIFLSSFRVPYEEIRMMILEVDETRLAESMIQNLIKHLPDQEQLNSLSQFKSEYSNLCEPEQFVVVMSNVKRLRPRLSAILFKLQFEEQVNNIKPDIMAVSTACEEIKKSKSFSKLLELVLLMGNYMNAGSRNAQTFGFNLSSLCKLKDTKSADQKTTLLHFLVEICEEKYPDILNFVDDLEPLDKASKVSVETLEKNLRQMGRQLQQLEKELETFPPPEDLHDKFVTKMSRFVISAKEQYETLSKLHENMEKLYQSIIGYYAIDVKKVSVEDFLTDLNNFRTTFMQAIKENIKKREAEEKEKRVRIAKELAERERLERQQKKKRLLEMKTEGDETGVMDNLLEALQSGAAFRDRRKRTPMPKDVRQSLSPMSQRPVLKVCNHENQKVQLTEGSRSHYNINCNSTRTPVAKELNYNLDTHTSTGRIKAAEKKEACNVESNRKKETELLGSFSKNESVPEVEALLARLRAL
# UniProt Q96DG6, sequence (Q96DG6 whole entry, looked up): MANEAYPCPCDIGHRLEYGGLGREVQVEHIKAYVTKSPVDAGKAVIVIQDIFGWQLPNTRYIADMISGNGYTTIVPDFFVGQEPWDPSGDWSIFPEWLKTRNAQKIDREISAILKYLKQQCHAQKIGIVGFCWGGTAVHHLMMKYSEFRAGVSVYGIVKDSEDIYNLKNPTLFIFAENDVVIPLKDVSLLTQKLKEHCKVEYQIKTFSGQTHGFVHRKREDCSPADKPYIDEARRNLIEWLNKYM
# UniProt P09543, sequence (P09543 whole entry, looked up): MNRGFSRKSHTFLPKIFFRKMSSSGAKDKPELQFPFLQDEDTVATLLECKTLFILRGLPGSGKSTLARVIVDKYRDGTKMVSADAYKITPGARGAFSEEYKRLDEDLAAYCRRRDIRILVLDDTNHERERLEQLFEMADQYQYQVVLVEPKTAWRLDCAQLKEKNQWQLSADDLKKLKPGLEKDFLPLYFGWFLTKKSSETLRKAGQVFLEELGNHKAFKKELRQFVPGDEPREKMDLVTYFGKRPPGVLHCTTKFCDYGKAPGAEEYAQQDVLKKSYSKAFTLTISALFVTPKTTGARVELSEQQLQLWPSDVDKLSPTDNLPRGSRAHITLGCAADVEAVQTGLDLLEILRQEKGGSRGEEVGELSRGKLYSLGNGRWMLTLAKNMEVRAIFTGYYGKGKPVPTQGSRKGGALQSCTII
# UniProt P99999, sequence (P99999 whole entry, looked up): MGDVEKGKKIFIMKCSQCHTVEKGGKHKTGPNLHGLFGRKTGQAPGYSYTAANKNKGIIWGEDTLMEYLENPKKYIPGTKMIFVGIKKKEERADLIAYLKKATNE
# UniProt Q6PJW8, sequence (Q6PJW8 whole entry, looked up): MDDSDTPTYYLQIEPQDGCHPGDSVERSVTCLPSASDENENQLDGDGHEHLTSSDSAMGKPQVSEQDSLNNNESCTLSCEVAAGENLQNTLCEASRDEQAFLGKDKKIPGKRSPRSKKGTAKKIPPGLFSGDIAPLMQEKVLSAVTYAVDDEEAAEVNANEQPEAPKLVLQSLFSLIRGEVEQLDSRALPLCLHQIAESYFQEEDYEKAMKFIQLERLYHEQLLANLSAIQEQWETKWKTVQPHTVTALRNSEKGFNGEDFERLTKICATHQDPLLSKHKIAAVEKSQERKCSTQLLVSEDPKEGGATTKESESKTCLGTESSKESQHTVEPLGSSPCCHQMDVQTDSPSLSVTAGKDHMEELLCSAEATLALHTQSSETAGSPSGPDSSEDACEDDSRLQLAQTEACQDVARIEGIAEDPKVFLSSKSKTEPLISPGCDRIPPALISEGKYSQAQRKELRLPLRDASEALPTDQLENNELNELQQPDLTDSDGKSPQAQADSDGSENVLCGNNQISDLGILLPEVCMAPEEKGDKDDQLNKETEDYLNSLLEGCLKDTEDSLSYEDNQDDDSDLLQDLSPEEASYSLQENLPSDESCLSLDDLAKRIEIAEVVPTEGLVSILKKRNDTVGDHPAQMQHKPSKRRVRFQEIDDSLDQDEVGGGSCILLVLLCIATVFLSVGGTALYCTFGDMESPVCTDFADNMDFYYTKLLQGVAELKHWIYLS
# UniProt P83436, sequence (P83436 whole entry, looked up): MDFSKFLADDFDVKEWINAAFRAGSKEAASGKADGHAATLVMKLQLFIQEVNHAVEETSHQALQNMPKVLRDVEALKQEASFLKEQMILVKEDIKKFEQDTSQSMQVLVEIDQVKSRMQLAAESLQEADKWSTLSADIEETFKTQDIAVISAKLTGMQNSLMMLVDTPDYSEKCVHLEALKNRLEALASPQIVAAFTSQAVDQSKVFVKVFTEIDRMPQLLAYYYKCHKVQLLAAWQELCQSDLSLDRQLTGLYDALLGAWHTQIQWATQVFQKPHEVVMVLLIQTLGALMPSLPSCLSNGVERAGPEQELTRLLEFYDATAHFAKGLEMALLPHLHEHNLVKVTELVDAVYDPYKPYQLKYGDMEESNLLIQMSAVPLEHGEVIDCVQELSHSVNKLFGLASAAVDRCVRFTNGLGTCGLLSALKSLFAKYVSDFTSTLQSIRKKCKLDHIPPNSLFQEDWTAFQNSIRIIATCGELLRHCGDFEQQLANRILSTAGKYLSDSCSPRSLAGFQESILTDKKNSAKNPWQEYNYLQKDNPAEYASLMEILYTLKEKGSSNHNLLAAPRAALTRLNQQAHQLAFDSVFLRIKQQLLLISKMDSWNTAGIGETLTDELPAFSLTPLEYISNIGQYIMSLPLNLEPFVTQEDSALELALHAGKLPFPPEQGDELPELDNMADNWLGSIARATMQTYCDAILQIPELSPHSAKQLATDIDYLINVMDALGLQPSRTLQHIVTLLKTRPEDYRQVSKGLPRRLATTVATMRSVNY
# UniProt Q8WUH1, sequence (Q8WUH1 whole entry, looked up): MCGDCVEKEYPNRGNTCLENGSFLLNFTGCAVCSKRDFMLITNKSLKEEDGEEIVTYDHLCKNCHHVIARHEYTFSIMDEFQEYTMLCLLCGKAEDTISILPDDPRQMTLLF
# UniProt Q96KC8, sequence (Q96KC8 whole entry, looked up): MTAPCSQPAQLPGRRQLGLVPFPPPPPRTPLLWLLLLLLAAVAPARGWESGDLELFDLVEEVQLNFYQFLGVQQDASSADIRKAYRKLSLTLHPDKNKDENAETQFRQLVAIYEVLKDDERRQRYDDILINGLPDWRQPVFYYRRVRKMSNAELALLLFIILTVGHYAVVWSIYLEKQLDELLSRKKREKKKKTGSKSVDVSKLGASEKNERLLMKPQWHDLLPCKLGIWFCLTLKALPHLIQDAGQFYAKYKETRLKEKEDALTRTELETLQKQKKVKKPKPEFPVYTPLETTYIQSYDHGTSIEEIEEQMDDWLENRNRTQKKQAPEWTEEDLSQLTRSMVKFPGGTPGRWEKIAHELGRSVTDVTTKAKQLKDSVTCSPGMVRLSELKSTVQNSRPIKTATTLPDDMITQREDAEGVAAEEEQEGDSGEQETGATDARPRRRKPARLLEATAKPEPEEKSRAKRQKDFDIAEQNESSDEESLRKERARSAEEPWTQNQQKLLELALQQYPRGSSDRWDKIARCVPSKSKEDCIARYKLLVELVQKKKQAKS
row,Target,log2 fold change
1,CIAO2A (UniProt Q9H5X1),-0.056
2,DNAJC1 (UniProt Q96KC8),-0.053
3,DIAPH3 (UniProt Q9NSV4),0.05
4,CNP (UniProt P09543),-0.012
5,CHURC1 isoform 2 (UniProt Q8WUH1),-0.003
6,CYCS (UniProt P99999),-0.006
7,CSNK2B (UniProt P67870),0.151
8,DOCK8 (UniProt Q8NF50),0.018
9,CRABP2 (UniProt P29373),-0.063
10,DENND6A (UniProt Q8IWF6),0.073
11,CHMP4A isoform 2 (UniProt Q9BY43),-0.01
12,CLCN3 (UniProt P51790),0.06
13,DHRS11 (UniProt Q6UWP2),0.017
14,COTL1 (UniProt Q14019),-0.006
15,CMBL (UniProt Q96DG6),-0.031
16,CPT1A (UniProt P50416),-0.001
17,DHRS1 (UniProt Q96LJ7),-0.008
18,COG7 (UniProt P83436),0.034
19,CXorf38 (UniProt Q8TB03),0.01
20,CNST (UniProt Q6PJW8),0.01
21,CUX1 isoform 3 (UniProt P39880),0.03
22,DHFR (UniProt P00374),-0.019

# Compound: C1=CC2=NC=CN=C2C=C1/C=C/3\C(=O)NC(=O)S3
# Assay: as above
# Summary of the method: as §1
row,Target,log2 fold change
1,CIB1 (UniProt Q99828),-0.227
2,COL6A5 (UniProt A8TX70),-0.167
3,DFFB (UniProt O76075),0.084
4,CSNK1G3 (UniProt Q9Y6M4),0.073
5,DNM2 (UniProt P50570),0.029
6,COPZ1 isoform 4 (UniProt P61923),-0.142
7,DPH5 isoform 5 (UniProt Q9H2P9),-0.017
8,COQ9 (UniProt O75208),0.046
9,DLD (UniProt P09622),0.025
10,CLP1 (UniProt Q92989),-0.045
11,DMAC2L (UniProt Q99766),-0.074
12,DOCK10 (UniProt Q96BY6),-0.094
13,CIAO2A (UniProt Q9H5X1),-0.071
14,DNAJC1 (UniProt Q96KC8),0.032
15,DIAPH3 (UniProt Q9NSV4),0.074
16,CNP (UniProt P09543),-0.022
17,CHURC1 isoform 2 (UniProt Q8WUH1),0.015

row,Target,log2 fold change
1,CYCS (UniProt P99999),0.003
2,CSNK2B (UniProt P67870),0.33 (active)
3,DOCK8 (UniProt Q8NF50),0.005
4,CRABP2 (UniProt P29373),0.2
5,DENND6A (UniProt Q8IWF6),0.048
6,CHMP4A isoform 2 (UniProt Q9BY43),-0.018
7,CLCN3 (UniProt P51790),0.016
8,DHRS11 (UniProt Q6UWP2),-0.006
9,COTL1 (UniProt Q14019),-0.02
10,CMBL (UniProt Q96DG6),0.01
11,CPT1A (UniProt P50416),-0.05
12,DHRS1 (UniProt Q96LJ7),-0.036
13,COG7 (UniProt P83436),0.012
14,CXorf38 (UniProt Q8TB03),0.042
15,CNST (UniProt Q6PJW8),-0.004
16,CUX1 isoform 3 (UniProt P39880),-0.049
17,DHFR (UniProt P00374),0.045

# Compound: C1=CC=C(C=C1)C2=NC(=C(N2)C3=CC=NC=C3)C4=CC(=C(C=C4)Cl)O
# Assay: as above
# Summary of the method: as §1
row,Target,log2 fold change
1,CIB1 (UniProt Q99828),0.023
2,COL6A5 (UniProt A8TX70),0.027
3,DFFB (UniProt O76075),0.047
4,CSNK1G3 (UniProt Q9Y6M4),-0.043
5,DNM2 (UniProt P50570),0.003
6,COPZ1 isoform 4 (UniProt P61923),-0.006
7,DPH5 isoform 5 (UniProt Q9H2P9),0.074
8,COQ9 (UniProt O75208),0
9,DLD (UniProt P09622),0.004
10,CLP1 (UniProt Q92989),-0.014
11,DMAC2L (UniProt Q99766),0.015
12,DOCK10 (UniProt Q96BY6),-0.048
13,CIAO2A (UniProt Q9H5X1),-0.025
14,DNAJC1 (UniProt Q96KC8),-0.044
15,DIAPH3 (UniProt Q9NSV4),0.045
16,CNP (UniProt P09543),0.007
17,CHURC1 isoform 2 (UniProt Q8WUH1),0.079

row,Target,log2 fold change
1,CYCS (UniProt P99999),0.008
2,CSNK2B (UniProt P67870),-0.012
3,DOCK8 (UniProt Q8NF50),0.017
4,CRABP2 (UniProt P29373),-0.042
5,DENND6A (UniProt Q8IWF6),0.024
6,CHMP4A isoform 2 (UniProt Q9BY43),0.021
7,CLCN3 (UniProt P51790),-0.02
8,DHRS11 (UniProt Q6UWP2),-0.015
9,COTL1 (UniProt Q14019),0
10,CMBL (UniProt Q96DG6),-0.002
11,CPT1A (UniProt P50416),0.002
12,DHRS1 (UniProt Q96LJ7),0.654 (active)
13,COG7 (UniProt P83436),0.006
14,CXorf38 (UniProt Q8TB03),0.013
15,CNST (UniProt Q6PJW8),0.007
16,CUX1 isoform 3 (UniProt P39880),-0.039
17,DHFR (UniProt P00374),0.025
